For 14 molecules, binding signal results are on record in article PMC12136788.

Whole data set: some 5,800 sequences, median “enrichment r” near 0.68, cut for the highest 2% near 11. This is one part of a sample in which the highest values are shown more often than they occur.

T1: UNK ZnF1-6 (called full-length) (human, UniProt Q9C0B0 30-357)
T1 sequence: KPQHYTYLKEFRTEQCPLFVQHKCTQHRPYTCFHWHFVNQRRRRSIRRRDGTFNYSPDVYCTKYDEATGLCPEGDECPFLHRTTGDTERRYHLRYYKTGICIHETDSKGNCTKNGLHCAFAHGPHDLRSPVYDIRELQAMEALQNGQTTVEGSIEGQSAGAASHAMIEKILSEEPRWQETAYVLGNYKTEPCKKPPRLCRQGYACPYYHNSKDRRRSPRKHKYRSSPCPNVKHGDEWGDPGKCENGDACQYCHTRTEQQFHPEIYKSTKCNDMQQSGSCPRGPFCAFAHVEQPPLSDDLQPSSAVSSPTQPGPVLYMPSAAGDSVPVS

B1: chr11:118750849:118750950:-|3pUTR|ENSG00000110367|msi1|FALSE|unique (ssRNA)
RNA: GGGAGUUCUACAGUCCGACGAUCAUUCUAGAAAGUACUUUGGCCUCGUGCUGUAGAGAGCAGAUUUCUAUGGUACCCUGUGUUAGUAAAGGGGCCCAGAAAUCUGGGAUGUACUGUUUGCUGCCACACUGUCUCAUCUAGUACCAACAGAGGAUUGAGCAUCA
B2: ENSG00000198589:be:win_8001|CDS|ENSG00000198589|bound_else_gene|NA|bound_elsewhere_windowed (ssRNA)
RNA: GGGAGUUCUACAGUCCGACGAUCUGGAGAUAACCCAGGCAGUGAGACUGCUGCUCCUCGGGCCAUUUUGACCGGCCAUGACUAUGAGGUCACAUGUGCUGCGGUGUGUGCGGAGCUAGGCCUGGUGUUGAGUGGUUCACAAGACAACAGAGGAUUGAGCAUCA
B3: chr2:231108229:231108516:-|three_prime_utr|ENSG00000135914|control|control|control (ssRNA)
RNA: GGGAGUUCUACAGUCCGACGAUCAAGAAUAUCUAAUUUUCCUAAUUUGGACAAGAUUAUUCCAUGAGGAAAAUAAUUUUAUAUAGCUACAAAUGAAAACAAUCCAGCACUCUGGUUAAAUUUUAAGGUAUUCGAAUGAAAUAACAACAGAGGAUUGAGCAUCA
B4: chr5:113594843:113594944:+|3pUTR|ENSG00000047188|msi1|FALSE|bound_elsewhere (ssRNA)
RNA: GGGAGUUCUACAGUCCGACGAUCCAACAUAAAAUCUUGAGAACCUUCUACUUUCUCUGGGAAAGCAUUAUAUAGUGGUGCAUUAGUUUAGAAAGUCAGCUAUGAUUUUGCCUAUAGUUCUAGUUAUUAGCUUUGGGGUUUUCUCAACAGAGGAUUGAGCAUCA
B5: chr3:49657245:49657349:+|CDS|ENSG00000164061|unk|total|mutant (ssRNA)
RNA: GGGAGUUCUACAGUCCGACGAUCCAGCCGCCGUGGCAUCAAGAAGCGGCACUCCAUGCCACGCCUGCGGGAUGCCUGUGAGCCCGAGUCUGGGACUGAGCCCUGUGUGGUCAGGAGGAUUGCCGACAGCAGCGUGCAGACAGACAACAGAGGAUUGAGCAUCA
B6: chr1:193014253:193014354:-|3pUTR|ENSG00000116750|unk|total|mutant (ssRNA)
RNA: GGGAGUUCUACAGUCCGACGAUCUUAACCGGUAUAAGGAUUUUUCUUAUUAAUCUAAUAAAAUUCCUUAACCGGAAUUUCCACCGCUUAAGAGUGGUUUAUUUUAUCUGCAUCUUCUUUGGUGAUUGCAAAUCCCUUGUGAUACAACAGAGGAUUGAGCAUCA
B7: chr1:45660322:45660423:-|5pUTR|ENSG00000159592|unk|FALSE|unique (ssRNA)
RNA: GGGAGUUCUACAGUCCGACGAUCUCCCCUUCCCCCCUUCCCCUUUUCCCCUUUCCCCUUUUGGAAACGUGUCAGGAACCAAAUAGUUUAAGAUGAGCAGUUGAGGGGACUGAGAGAGUGAUCGACACAGAACCUGGCUUCUUCCAACAGAGGAUUGAGCAUCA
B8: ENSG00000070961:be:win_3901|3pUTR|ENSG00000070961|bound_else_gene|NA|bound_elsewhere_windowed (ssRNA)
RNA: GGGAGUUCUACAGUCCGACGAUCAAGUGACCUGUGGAUCAUCAGUAGUACCCAAGCAUGGUCCUGAACAGUGUAUUAGCAGAGCUUUAGUUUAUCUCAGUCCUGGAUGGGAGAGAGAGGGAGGAGUAAAACUGGGCAAGACAACAACAGAGGAUUGAGCAUCA
B9: chr11:95167508:95167609:-|3pUTR|ENSG00000149212|unk|FALSE|unique (ssRNA)
RNA: GGGAGUUCUACAGUCCGACGAUCAAUAAUGGAGACUGAAUGAGGCGGUUUGUAUUAAAUUAUAUGCCAUGAAGUGUUCAUUUUAGCUUUAACCUAAUUAUGACUGUACCACCAUGAAGUACAGAAUGAAAAAUUAUAUAUAUGCAACAGAGGAUUGAGCAUCA
B10: chr8:30843048:30843149:-|CDS|ENSG00000133863|unk|FALSE|unique (ssRNA)
RNA: GGGAGUUCUACAGUCCGACGAUCGGAUACUAUAAUUGCUUCCAGAAAGUCAGAUCAUCCAAUAAACGAAGCAACAAUUAGCAUAGAAAAUUCUAAAUUUAACAGUAAUUUGCUUGCACACCCAGAUAUUUGUUGUAUUAGUGACAACAGAGGAUUGAGCAUCA
B11: chr8:80500255:80500365:+|CDS|ENSG00000205189|unk|FALSE|unique (ssRNA)
RNA: GGGAGUUCUACAGUCCGACGAUCGAAAAACCAAACUACAAAAAGAUUUAUUUAUAAUAUUCCACCUAAUAAUGAAACGAAUUUAGAAGAUUGCUCAGUAAUGCAGCCACCUGUUGCCUAUCCAGAAGAAAAUACACUACUCAUCAACAGAGGAUUGAGCAUCA
B12: ENSG00000136451:be:win_3801|3pUTR|ENSG00000136451|bound_else_gene|NA|bound_elsewhere_windowed (ssRNA)
RNA: GGGAGUUCUACAGUCCGACGAUCACCCCUAAGCUAGAAUGUGGUUGUCAGAACCCUGAAAGUAUUAGUUCUAAAAAAAAAAAGAUAUAUACUAGAAGUAAUUGUUUUAUCAAUUCAUUGUAUAAUAAACAGGAGUGAGACUUCCAACAGAGGAUUGAGCAUCA
B13: chr2:42328916:42329027:+|CDS|ENSG00000143924|unk|total|mutant (ssRNA)
RNA: GGGAGUUCUACAGUCCGACGAUCAGAAGGAUCUGAUGGGACAGAUAUCAAUGCACUGGUGCGAUCCCACAACCGAAAGGUGACCGCUGUUGCCGAUGACUUUUGUAAAGUCCAUCUGUUUCAGUAUCCCUGCUCCAAAGCAAACAACAGAGGAUUGAGCAUCA
B14: chr6:52279506:52279615:-|CDS|ENSG00000112118|unk|total|mutant (ssRNA)
RNA: GGGAGUUCUACAGUCCGACGAUCUGAGUGUGGCAUUUUUAAGACAGGACGGAGAUCACUCUGUCCCUCUGUGUGCCUUUUUCCCGGAUGAGGAGAACAAUCCCCUUGAGACAGAAUAUGGCCUUUCUGUCUACAAGGAUCACCCAACAGAGGAUUGAGCAUCA

For this experiment, the target named is T1, UNK ZnF1-6 (called full-length). Kind of experiment: nsRBNS (natural sequence RNA bind-n-seq); RBNS binding buffer (assumed for nsRBNS): 25 mM Tris pH 7.5, 150 mM KCl, 3 mM MgCl2, 0.01% Triton X-100, 500 ug/ml BSA, 20 U/ml SUPERase-In, 4 C; UNK is unkempt and MSI1 is Musashi-1; names of the RNAs are library labels; protein concentration not given here; high values mean tight binding.
Take B1: the binding signal was 0.975 enrichment R.

B2 yielded a binding signal of 0.695 enrichment R.

In turn, B3 gave a binding signal of 1.88 enrichment R.

In turn, B4 came in with a binding signal of 5.33 enrichment R.

B5 registered a binding signal of 0.785 enrichment R.

In turn, B6 had a binding signal of 0.372 enrichment R.

On to B7, for which the binding signal was 0.765 enrichment R.

The molecule B8 displayed a binding signal of 1.72 enrichment R.

B9 registered a binding signal of 8.52 enrichment R.

In turn, B10 gave a binding signal of 14.2 enrichment R.

On to B11, for which the binding signal came out at 9.28 enrichment R.

With B12, the binding signal was 2.41 enrichment R.

B13 had a binding signal of 0.381 enrichment R.

Molecule B14 registered a binding signal of 0.393 enrichment R.
